Sampled rows, rich in hits. Any-hit rate of the full collection: about 19%.
Pf growth 48h: inhibits P. falciparum growth in the first generation, 48 h; P. falciparum luciferase growth in erythrocytes, 48 h; Potency, µM (titrated, usually from 28.7 µM), without a hit: top-dose activity change, negative = inhibition, usual class: inhibitors; hit rate 5.9% among 310,000; also: potency is read from the fitted curve at half-maximal effect; % is scaled to controls: 0 for no effect and ±100 for the full control effect
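Compounds are pin-transferred into medium, infected erythrocytes (2% hematocrit, 0.1% parasitemia final) are added, and plates sit one parasite generation at 37 C in 5% CO2. Detection reagent is then added and luminescence measured.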
Shiga inhibitor: blocks Shiga toxin action in Vero cells. Vero cells, Shiga toxin protein synthesis inhibition reporter. inhibition, % at 38.7 µM. hit rate 9.2% among 290,000; in the data active = inhibition mostly above about 28%, no sharp cut-off; inactive = mostly below about 43%; also: 0% is about no effect
LASV entry inh: inhibitors of Lassa virus binding or cell entry | Lassa virus pseudotype entry inhibition, cell reporter | hit rate 1.2% among 300,000 | Potency, µM (titrated, usually from 37.9 µM), for inactives: at the highest dose activity change, negative = inhibition, hits mostly inhibitors; calls by dose curve; tested in HEK293 cells; also: potency is read from the fitted curve at half-maximal effect; % is scaled to controls: 0 for no effect and ±100 for the full control effect; nearly all actives have a fitted effect of over 50% in size
CHX counter: affects cycloheximide protein synthesis inhibition readout, counter-screen | AID 2314 | cell reporter, cycloheximide protein synthesis inhibition counterscreen | max response, % | hit rate 12% among 300,000; in the data active = max response mostly above about 13%, no sharp cut-off; inactive = mostly below about 14%; also: read at 38.3 µM for the half of the compounds with a filed dose; 0% is about no effect
Pf growth 96h: P. falciparum growth inhibition at 96 hours | P. falciparum luciferase reporter growth, 96 h | Potency, µM (top dose mostly 28.7 µM), without a hit: at the highest dose activity change, negative = inhibition, usual class: inhibitors | hit rate 6.9% among 320,000 | AID 504834; also: potency is read from the fitted curve at half-maximal effect; % is scaled to controls: 0 for no effect and ±100 for the full control effect
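Readout is luminescence from an integrated firefly luciferase in P. falciparum. Red cells, 2% hematocrit and 0.05% parasitemia final, were cultured with compound through two parasite generations (96 hours) at 37 C, 5% CO2.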
MARV entry inh: Marburg virus entry inhibition. Marburg virus pseudotyped entry inhibition, cell reporter. Potency, µM (doses to about 37.8 µM), for the others: at the highest dose activity change, negative = inhibition, hits mostly inhibitors. hit rate 1.8% among 300,000; calls by dose curve; tested in HEK293 cells; also: potency is read from the fitted curve at half-maximal effect; % is scaled to controls: 0 for no effect and ±100 for the full control effect
Active calls of the source: *; i = inactive; ? = inconclusive; · = no result shown; [ ] = remark or other dose. Unless noted, calls follow the shape of the dose curve; as a rule, active = well fitted inhibition curve with a large enough effect; inconclusive = small, poorly fitted or top-dose-only effect, or another doubt; inactive = no such curve, though single readings can be large or run the other way.

SMILES	Pf growth 48h	Shiga inhibitor	LASV entry inh	CHX counter	Pf growth 96h	MARV entry inh
O=P(O)(O)Cc1c(Cl)cccc1Cl	-5%	18	-10%[46.1 µM]	-3	-14%	8%
NC1=NC[C@H](c2ccccc2)N1CCc1cc(C(F)(F)F)cc(C(F)(F)F)c1	13µM*	-2	·	-4	3.7µM*	·
O=C(CC1SC(=Nc2ccccc2)N(CCc2ccccn2)C1=O)Nc1ccc(F)cc1 (centres undefined)	?	-5	?	10	4.7µM*	?
O=C(CSc1nc2c(sc3ccccc32)c(=O)n1CCCC(=O)NC1CCCC1)Nc1ccc(F)cc1	·	·	16%[46.1 µM]	·	·	-2%[46.1 µM]
O=S(=O)(CCOc1ccccc1)c1nc2ccccc2[nH]1	-12%	23*	3%	18*	?	-25%
Cn1c(C(=O)N2CCCC(C(=O)N3CCN(C(=O)c4ccco4)CC3)C2)cc2sccc21 (centres undefined)	·	-5	·	1	22%	·
COc1ccc(CC(=O)Nc2ccc(NC(=O)c3ccccc3F)cc2)cc1	34%	-1	6%	8	12%	-2%
O=C(CSc1nc2ccccc2c(=O)[nH]1)Nc1ccc(Br)cc1	11%	-14	-13%[46.1 µM]	8	1%	8%[46.1 µM]
O=c1[nH]c(CSc2nc3ccccc3[nH]2)nc2c1cnn2-c1ccccc1	-4%	-4	?	-2	?	?
COCC1CCCCN1C(=O)c1ccc(OC)c(OC2CCN(C(C)C)CC2)c1 (centres undefined)	10%	93*	·	57*	61%	·
CN(C)c1nnc(-c2ccc(Cl)cc2)o1	i	49*	6%	39*	0%	7%
Cc1cccc(-n2nnnc2SCC(=O)NC2CCCC2)c1	·	·	1%[46.1 µM]	·	·	5%[46.1 µM]
Cc1cccc(N(C(=O)Cn2nnc3ccccc32)C(C(=O)NC(C)(C)C)c2ccsc2)c1 (centres undefined)	10µM*	-9	-12%	7	3.3µM*	-2%
O=C(Nc1nc2cc3c(cc2s1)OCCO3)c1ccncc1	i	121*	?	33*	110%	?
CC(=O)Nc1cccc(C(=O)N/N=C/c2c[nH]c3ccccc23)c1	25%	39	6%	13*	2.3µM*	?
O=C1/C(=C/c2c[nH]c3ccccc23)CCC/C1=C\c1c[nH]c2ccccc12	?	-1	-38%	-2	-6%	?
O=C(N/N=C/C1C(c2ccccc2)C1(Cl)Cl)c1cccc(Cl)c1 (centres undefined)	54%	49*	9%	40*	0%	23%
O=C(Nc1cc2c(oc1=O)CCCC2=O)c1ccc(Cl)cc1	47%	23	?	20*	57%	-3%
COc1ccc(Oc2coc3c(CN4CCOCC4)c(O)ccc3c2=O)cc1	·	6	?	11	2.9µM*	9%
CC1CCc2sc(C(=O)NCc3ccccn3)cc2C1 (centres undefined)	57%	·	7%	·	115%	?
O=C(Nc1nnc(-c2ccncc2)o1)c1cccc(N2C(=O)CCC2=O)c1	0%	-8	-2%	-1	49%	13%[46.1 µM]
COC(=O)c1cc(C#N)c(Oc2ccccc2)nc1C	·	·	13%	·	·	?
CC/C(=C(/c1ccccc1)c1ccc(OCCN(C)C)cc1)c1ccccc1	·	-9	·	-7	·	·
N#Cc1c(NC(=O)c2cnccn2)sc2c1CCCC2	175%	75*	0%	66*	73%	?
Clc1ccc(-c2nnc(-c3ccco3)o2)cc1	98%	91*	?	42*	-17%	22%
SMILES	Pf growth 48h	Shiga inhibitor	LASV entry inh	CHX counter	Pf growth 96h	MARV entry inh
CCOC(=O)c1c2c3c(cccc3n(C)c1=O)C(=O)c1ccccc1-2	10%	·	-19%[46.1 µM]	-2	108%	?
CCS(=O)(=O)c1ccc(O)c(NC(=O)c2cc(OC)c(OC)c(OC)c2)c1	·	-13	-2%	-1	·	11%
CC(C(=O)NC1CCCC1)N(C(=O)c1ccc(-c2ccccc2)[nH]1)c1ccccc1F (centres undefined)	13µM*	1	-23%	-1	?	-30%
COc1ccc(C(=O)OCCN2C(=O)c3ccccc3C2=O)cc1	?	54*	-27%	17	44%	?
CCCC[C@H](CN(N=O)[C@@H](Cc1ccccc1)CN(C)N=O)N(CCc1ccccc1)N=O	?	-7	·	-1	?	·
N#C/C(=C\c1ccc(OCCN2CCOCC2)cc1)C(=O)Nc1ccc(S(N)(=O)=O)cc1	3%	-30	·	-3	6.6µM*	·
COc1ccc(Cl)cc1NC(=O)N1CCN(CCc2ccccc2)CC1	?	-3	-11%	1	1%	5%
O=C(/C(=C/c1ccc(Cl)cc1)c1nc2ccccc2[nH]1)c1ccccc1	2.9µM*	41*	4.1µM*	37*	2.3µM*	?
COc1ccc(N2CCN(S(=O)(=O)CCNC(=O)COc3ccccc3C)CC2)cc1	-27%	·	-3%	·	1%	0%
CC(=O)Nc1ccc(NC(=O)c2ccccc2N(C)S(C)(=O)=O)cc1	3%	17	6%	-1	·	5%
Cc1nc(-c2ccc(Cl)cc2)sc1C1(C)CC(c2cccc(Cl)c2)=NO1 (centres undefined)	52%	32*	·	17*	88%	·
O=C(CCn1c(=O)oc2ccccc21)N1CCC2(CC1)OCCO2	-7%	19	-1%	14*	4%	8%
Cc1cc(/C=N/n2cnnc2)c(C)n1-c1cccc(Cl)c1	-13%	-16	-22%	1	7%	-14%[46.1 µM]
Cc1ccc(O)c(-c2cc(-c3ccc(F)cc3)no2)c1	10µM*	122*	·	37*	?	·
Cc1cc(C)n(-c2cc(N3CCN(C(=O)c4cccc(Br)c4)CC3)ccc2[N+](=O)[O-])n1	?	-8	-17%	17	9.3µM*	?
CCCN1C(=O)c2ccccc2NC1c1ccc(OC)c(CSc2ccccn2)c1 (centres undefined)	?	-10	?	1	10µM*	?
Fc1ccc(NC(=S)NNc2ncc(C(F)(F)F)cc2Cl)c(F)c1	9.3µM*	48*	?	21	10µM*	?
Cn1c(CN2CCCCC2)c(C#N)c2ccccc21	-21%	-8	-2%	1	120%	14%
O=C1Nc2c(c(=O)[nH]c(=O)n2Cc2ccccc2)C1(NS(=O)(=O)c1ccccc1)C(F)(F)F (centres undefined)	76%	-6	-2%[46.1 µM]	-1	15µM*	?
CC(NC(=S)Nc1cccc(C(F)(F)F)c1)C(C)(C)C (centres undefined)	?	-17	10µM*	-2	13µM*	?
CCOC(=O)c1c(/N=C/N(C)C)sc(/C=N/Nc2ccccc2)c1-c1ccccc1	15µM*	9	-4%	0	10µM*	18µM*
O=C(Nc1ccccc1C(=O)O)c1ccc(Br)o1	2%	39*	25%	21*	31%	22%

Bioassay records: PubChem BioAssay, National Center for Advancing Translational Sciences (NCATS)
